A short description of test [1]: Viability qHTS for spleen associated tyrosine kinase inhibitor (SYKi) naive MV4-11 cells (AID 1963823). Further: nearly all actives have a fitted effect of over 40% in size. The method in brief: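 In this viability screen, compounds acted on SYK inhibitor naive MV4-11 cells for three days (72 hr, 37 C). Remaining viable cells were measured by CellTiter-Glo luminescence following a 10 min room-temperature development.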
On the technique in general: qHTS replaces the single test concentration by a dilution series.

A short description of test [2]: Viability qHTS for spleen associated tyrosine kinase inhibitor (SYKi) drug resistant MV4-11 cells (AID 1963824). Further: nearly all actives have a fitted effect of over 35% in size. The method, boiled down:
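SYK-inhibitor-resistant MV4-11 AML cells were seeded at 500 per well onto compound and cultured 72 hours (37 °C, 5% CO2). CellTiter-Glo was then added, and after 10 min at room temperature, luminescence gave viability.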

Records with an inconclusive call do not appear. A number with no mark means an inactive call. Activity calls are given as the source filed them. The call rests on the fitted dose curve; in most records, active means well fitted cell-killing curve with a large enough effect; inconclusive means small, poorly fitted or top-dose-only effect, or effect the other way; inactive means no such curve, though single readings can be large or run the other way.
Potency means the concentration at half of the fitted maximal effect.

Consider `C/C(=N\N=C(N)N)c1ccc(NC(=O)Nc2ccc(/C(C)=N/N=C(N)N)cc2)cc1`, for which the figures for the Potency in test [1] and in test [2] were 2.06 µM (active) and 0.731 µM (active), respectively.
Take `CC(=O)OC[C@@]12C(=O)C[C@@H](C)[C@]3(C[C@@H](c4ccoc4)O[C@H]3OC(C)=O)[C@H]1CCC[C@]21CO1`: the Potency entry in test [1] and in test [2] was “inactive” each time.
For the compound `Cc1cc(C(=O)Nc2nc3cccc(Cl)c3n2C2CCCCN(C(=O)/C=C/CN(C)C)C2)ccn1` (stereo not drawn), the Potency in test [1] was 5.17 µM (active); in test [2] it was 8.2 µM (active).
For `CC(C)NC(=O)C1CCC(n2c(NC(=O)c3ccc(F)cc3)nc3ccc(CN4CCC(C(C)(C)O)CC4)cc32)CC1` (stereo not drawn) the same measures were 1.02 µM (active) and 2.04 µM (active).
Take `O=C(OC[C@H]1O[C@@H](Oc2ccccc2CO)[C@H](O)[C@@H](O)[C@@H]1O)c1ccccc1`: the Potency entry in test [1] and in test [2] was “inactive” throughout.
In the case of `Cc1noc(-c2ccc(-c3ccc(C4(C(=O)O)CC4)cc3)cc2)c1NC(=O)O[C@H](C)c1ccccc1`, the Potency in test [1] was 16.6 µM (active); in test [2] it was 11.8 µM (active).
For `COc1cc(C2c3cc4c(c(O)c3CC(CO)C2C(=O)O)OCO4)cc(OC)c1O` (stereo not drawn) the same measures were 2.52 µM (active) and 2 µM (active).
On to `C/C=C/C=C/C=C/C(=O)O[C@@H]1[C@@H](OC)C2=C(C(=O)N(C(C)C(=O)O)C2)[C@@]2(C)CCCC(C)(C)[C@H]12` (stereo partly drawn), for which the Potency entry in test [1] and in test [2] was “inactive” throughout.
In the case of `C=C1C(=O)OC2C(OC(=O)C=C(C)C)C(C)=C3C(=O)C=C(C)C3C(O)C12` (stereo not drawn), the Potency in test [1] is 2.02 µM (active); in test [2], 1.61 µM (active).
Regarding `CN1CCC(c2c(O)cc(O)c3c(=O)cc(-c4ccccc4Cl)oc23)C(O)C1` (stereo not drawn), the results for the Potency in test [1] and in test [2] were 0.259 µM (active) and 0.206 µM (active), respectively.
Turning to `OC[C@@]1(O)CO[C@@H](OC[C@H]2O[C@@H](OCc3ccccc3)[C@H](O)[C@@H](O)[C@@H]2O)[C@@H]1O`, the Potency result in test [1] and in test [2] was “inactive” throughout.
`C=C(C)C(=O)OC1CC2(C)OC(=CC2=O)C(=C)CC2OC(=O)C(=C)C12` (stereo not drawn): the values for the Potency in test [1] and in test [2] were 0.255 µM (active) and 0.36 µM (active), respectively.
In the case of `O=c1cc(-c2cccc(O)c2)oc2c(O)c(O)ccc12`, the Potency in test [1] was 14.6 µM (active); in test [2], 16.4 µM (active).
Turning to `c1nc(NCC2CCOC2)c2cc(-c3ccc4c(c3)OCO4)ccc2n1` (stereo not drawn), the Potency was 20.6 µM (active) in test [1] and 18.4 µM (active) in test [2].
`CC(c1c[nH]c2ccccc12)C(O)C(=O)O` (stereo not drawn): the Potency result in test [1] and in test [2] was “inactive” throughout.
Consider `CC(C)(OC1OC(CO)C(O)C(O)C1O)C1CCC(O)(CO)C2CC(=O)C(C)(O)C2C1` (stereo not drawn), for which the Potency entry in test [1] and in test [2] was “inactive” throughout.
Regarding `O=C(NCCN1CCC(n2c(=O)[nH]c3ccccc32)CC1)c1cc2cc(F)ccc2[nH]1`, the Potency in test [1] and in test [2] was 18.4 µM (active) in each case.
On to `COC1=CC(=O)C[C@@H](C)[C@@]12Oc1c(Cl)c(OC)cc(OC)c1C2=O`, for which the Potency entry in test [1] and in test [2] was “inactive” each time.
As for `CC(=O)O[C@H]1C[C@@]2(C)[C@@H](C[C@@H](O)[C@H]3[C@@]4(C)CC[C@@H](O)[C@@H](C)[C@@H]4CC[C@@]32C)/C1=C(\CCC=C(C)C)C(=O)O`, the Potency result in test [1] and in test [2] was “inactive” in each case.
For `COc1ccc(-c2ccc3c(N4CCOCC4)nc(N4CC(C)OC(C)C4)nc3n2)cc1CO` (stereo not drawn), the Potency is 0.291 µM (active) in test [1] and 1.03 µM (active) in test [2].
Take `CC(C)(O)C(O)C(=O)OCc1ccc(O[C@@H]2O[C@H](CO)[C@@H](O)[C@H](O)[C@H]2O)cc1` (stereo partly drawn): the Potency entry in test [1] and in test [2] was “inactive” in each case.
For `COC(=O)C1=CO[C@@H](O[C@@H]2O[C@H](CO)[C@@H](O)[C@H](O)[C@H]2O)[C@@H]2[C@@H](CO)[C@@H](O)C(O)[C@H]12` (stereo partly drawn), the Potency entry in test [1] and in test [2] was “inactive” in each case.
Take `CC1=C2[C@@H]([C@H](C)CC[C@H]2/C=C(\C)C(=O)O)[C@H](O)C1`: the Potency result in test [1] and in test [2] was “inactive” throughout.
In the case of `Cc1ccc(-c2nn(C(C)(C)C)c3ncnc(N)c23)cc1`, the Potency is 3.66 µM (active) in test [1] and 8.2 µM (active) in test [2].
`CCOc1nc2cccc(C(=O)OCc3oc(=O)oc3C)c2n1Cc1ccc(-c2ccccc2-c2noc(O)n2)cc1`: the Potency result in test [1] and in test [2] was “inactive” throughout.
Consider `O=C1COc2nccc(-c3ccccc3F)c2CN1Cc1cc(C(F)(F)F)cc(C(F)(F)F)c1`, for which the results for the Potency in test [1] and in test [2] were 11.6 µM (active) and 16.4 µM (active), respectively.
For the compound `CC1(C)CC[C@]2(C(=O)O[C@@H]3O[C@H](CO)[C@@H](O)[C@H](O)[C@H]3O)CC[C@]3(C)C(=CCC4[C@@]5(C)CC[C@H](O[C@@H]6O[C@H](C(=O)O)[C@@H](O)[C@H](O)[C@H]6O)C(C)(C)C5CC[C@]43C)C2C1` (stereo partly drawn), the viability (% of control) in test [1] is 91.3% [at 9.25 µM]. Further, the viability, % of control in test [2] is 98% [at 9.25 µM].
Take `C[C@@]12C[C@]3(O)O[C@H](O1)[C@]1(COC(=O)c4ccccc4)[C@H]3C[C@@]12O[C@@H]1O[C@H](COC(=O)c2ccccc2)[C@@H](O)[C@H](O)[C@H]1O`: the Potency entry in test [1] and in test [2] was “inactive” in each case.
`COc1cc(NC(=O)c2cc(C3CC3)on2)c(OC)cc1Cl`: the Potency entry in test [1] and in test [2] was “inactive” in each case.

Values taken from PubChem BioAssay (NCATS).
